# Results reported in PubChem BioAssay.
# Activity calls are given as the source filed them.
# Assays:
# [1] = test system: Plasmodium falciparum Sir2 (PF13_0152, Sir2A); experiment: Plasmodium falciparum Sir2A binding compounds – biochemical, small-molecule microarray, 635 nm fluorescence, primary screen (AID 1098); conditions: fluorescence 635 nm, higher = more signal;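 further: score merges spot fluorescence intensity with its signal-to-noise ratio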
# [2] = probe aDKK1 binding to arrayed compounds – biochemical, biotinylated probe, 635/667 nm fluorescence, primary screen (AID 1099); conditions: small-molecule microarray, higher = more signal;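 further: score merges 667nm spot fluorescence with signal to noise across triplicate slides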
# [3] = probe aCHRDL2 binding to arrayed compounds – biochemical, biotinylated probe, 635/667 nm fluorescence, primary screen (AID 1100); conditions: small-molecule microarray, higher = more signal
# [4] = change in splice reporter luminescence, either direction, cell-based, HEK293, spliceosome inhibition project, primary screen (AID 1101); conditions: HEK293 splicing luciferase reporter, 24 h, higher = more signal, called active from +8 up or from −8 down;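 further: HEK293 cells carrying a splicing-competent luciferase reporter gene; test concentration not given here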
# [5] = target: Fibroblast growth factor 10 (Homo sapiens) (UniProt O15520); experiment: compounds binding fibroblast growth factor 10 – biochemical, small-molecule microarray, 635 nm fluorescence, primary screen (AID 1102); conditions: FGF10 binding, fluorescence 635 nm, higher = more signal
# [6] = test system: glycogen synthase kinase-3 (GSK3A per assay name; protocol says GSK3B); experiment: compounds binding glycogen synthase kinase-3 – biochemical, small-molecule microarray, 635 nm fluorescence, GSK3A, primary screen (AID 1103); conditions: fluorescence 635 nm, higher = more signal; further: the record names both GSK3A and GSK3B
# [7] = target: Epidermal growth factor receptor (Homo sapiens) (UniProt P00533); experiment: compounds binding epidermal growth factor receptor – biochemical, small-molecule microarray, 635 nm fluorescence, primary screen (AID 1104); conditions: EGFR binding, higher = more signal;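 further: score merges 667 nm emission intensity with spot signal to noise over triplicate slides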
# [8] = target: Follistatin-related protein 3 (Homo sapiens) (UniProt O95633); experiment: compounds binding follistatin-related protein 3 – biochemical, small-molecule microarray, 635 nm fluorescence, primary screen (AID 1105); conditions: FSTL3 binding, higher = more signal;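 further: score merges emission near 667 nm and signal to noise per printed spot across three slides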
# [9] = target: Dickkopf-related protein 1 (Homo sapiens) (UniProt O94907); experiment: small molecules binding DKK1 protein – biochemical, small-molecule microarray, 635 nm fluorescence scan, primary screen (AID 1106); conditions: higher = more signal;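 further: score merges emission near 667 nm with signal to noise over three replicate slides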
# [10] = test system: Inhibin beta A chain (activin A); experiment: small molecules binding activin A – biochemical, small-molecule microarray, 635 nm fluorescence scan, primary screen (AID 1107); conditions: INHBA, higher = more signal;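 further: mouse activin A protein probed at 4.33 µg/mL on printed slides; score merges bound-protein fluorescence near 667 nm with spot signal-to-noise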
# [11] = test system: Human papillomavirus type 1a protein E7 (residues 44-93); experiment: small molecules binding HPV E7 44-93 – biochemical, small-molecule microarray, residues 44-93, 635 nm fluorescence, primary screen (AID 1108); conditions: fluorescence 635 nm, higher = more signal;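 further: E7 fragment applied at 1 µg/mL in TBST for 1 h at 4 C; score combines spot fluorescence with its signal to noise ratio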
# [12] = hepatitis C replication reporter changes, two-sided – Huh7 cells, luciferase reporter, HCV replication inhibitor project, primary screen (AID 1109); conditions: Huh7 HCV replicon luciferase reporter, 48 h; higher = more signal;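 further: huh7 hepatoma cells harbouring a luciferase neomycin HCV replicon reporter; luciferase luminescence as measure of HCV replicon replication; test concentration not given here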
# [13] = target: Left-right determination factor 2 (Homo sapiens) (UniProt O00292); experiment: small molecules binding LEFTY2 protein – biochemical, small-molecule microarray, 635 nm fluorescence scan, primary screen (AID 1110); conditions: higher = more signal
# [14] = target: Calmodulin-1 (Homo sapiens) (UniProt P0DP23); experiment: small molecules binding calmodulin-1 with EGTA – biochemical, small-molecule microarray, Cy5-labelled CALM1, profiling panel (AID 1111); conditions: Cy5-CALM1 binding fluorescence, higher = more signal;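 further: labelled calmodulin applied in Tris saline Tween buffer holding calcium plus EGTA and DTT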
# [15] = target: Calmodulin-1 (Homo sapiens) (UniProt P0DP23); experiment: small molecules binding Ca-loaded calmodulin-1 – biochemical, small-molecule microarray, Cy5-labelled CALM1, plus calcium, artefact control for SMM control-protein annotation, profiling panel (AID 1112); conditions: Cy5-CALM1 binding fluorescence, higher = more signal;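 further: score merges spot fluorescence with signal to noise from triplicate slides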
# [16] = probe aWnt5a binding to arrayed compounds – biochemical, biotinylated probe, 635/667 nm fluorescence, primary screen (AID 1113); conditions: small-molecule microarray, higher = more signal;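 further: score merges 667 nm fluorescence intensity with signal-to-noise per printed feature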
# [17] = probe aShh binding to arrayed compounds – biochemical, biotinylated probe, 635/667 nm fluorescence, primary screen (AID 1114); conditions: small-molecule microarray, higher = more signal;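 further: probe is biotin-labelled aShh protein from a stem cell growth factor screen; measures binding of labelled protein to compounds printed on the slide; score merges feature fluorescence at 667 nm with signal-to-noise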
# [18] = probe aNog binding to arrayed compounds – biochemical, biotinylated probe, 635/667 nm fluorescence, primary screen (AID 1115); conditions: small-molecule microarray, higher = more signal;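 further: probe is biotinylated aNog protein used at 0.15 µg/mL for 1 h at 4 C; z-score combines 667 nm fluorescence of each spot with its signal to noise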
# [19] = target: Torsin-1A-interacting protein 1 (Homo sapiens) (UniProt Q5JTV8); experiment: compound microarray binding of lysate hLAP1 – cell lysate, small-molecule microarray, COS7 lysate, 635/667 nm fluorescence, primary screen (AID 1116); conditions: 635 nm fluorescence, higher = more signal
# [20] = target: Alpha-bungarotoxin (Bungarus multicinctus) (UniProt P60615); experiment: compounds binding labelled alpha-BTX control protein – biochemical, small-molecule microarray, Alexa647 label, 635/667 nm fluorescence, artefact control for SMM control protein annotation, profiling panel (AID 1117); conditions: alpha-BTX-A647 binding fluorescence, higher = more signal
# Chain of Alpha-bungarotoxin (Bungarus multicinctus) (P60615 whole entry, looked up): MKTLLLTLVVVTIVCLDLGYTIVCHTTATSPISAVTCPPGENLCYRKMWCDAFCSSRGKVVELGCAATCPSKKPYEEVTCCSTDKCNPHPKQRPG
# Chain of Fibroblast growth factor 10 (Homo sapiens) (O15520 whole entry, looked up): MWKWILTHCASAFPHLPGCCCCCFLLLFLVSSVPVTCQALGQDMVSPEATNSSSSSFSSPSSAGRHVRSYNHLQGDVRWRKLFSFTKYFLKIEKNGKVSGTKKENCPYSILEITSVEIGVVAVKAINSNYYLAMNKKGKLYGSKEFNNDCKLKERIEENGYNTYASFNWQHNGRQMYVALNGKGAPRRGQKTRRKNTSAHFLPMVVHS
# Chain of Follistatin-related protein 3 (Homo sapiens) (O95633 whole entry, looked up): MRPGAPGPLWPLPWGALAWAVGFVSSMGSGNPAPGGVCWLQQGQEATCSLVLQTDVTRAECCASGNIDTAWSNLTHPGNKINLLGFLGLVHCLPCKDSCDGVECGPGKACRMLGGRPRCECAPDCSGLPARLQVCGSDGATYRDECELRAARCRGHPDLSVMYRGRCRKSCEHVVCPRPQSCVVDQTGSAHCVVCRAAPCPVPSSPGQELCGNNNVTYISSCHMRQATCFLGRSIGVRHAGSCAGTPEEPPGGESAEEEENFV
# Chain of Dickkopf-related protein 1 (Homo sapiens) (O94907 whole entry, looked up): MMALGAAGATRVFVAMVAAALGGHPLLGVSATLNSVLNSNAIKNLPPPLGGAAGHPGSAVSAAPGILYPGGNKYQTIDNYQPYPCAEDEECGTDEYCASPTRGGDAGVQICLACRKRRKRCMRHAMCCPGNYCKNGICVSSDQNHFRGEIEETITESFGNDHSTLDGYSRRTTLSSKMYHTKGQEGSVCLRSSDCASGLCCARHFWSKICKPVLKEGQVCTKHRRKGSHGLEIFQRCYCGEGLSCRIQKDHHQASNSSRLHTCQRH
# Chain of Left-right determination factor 2 (Homo sapiens) (O00292 whole entry, looked up): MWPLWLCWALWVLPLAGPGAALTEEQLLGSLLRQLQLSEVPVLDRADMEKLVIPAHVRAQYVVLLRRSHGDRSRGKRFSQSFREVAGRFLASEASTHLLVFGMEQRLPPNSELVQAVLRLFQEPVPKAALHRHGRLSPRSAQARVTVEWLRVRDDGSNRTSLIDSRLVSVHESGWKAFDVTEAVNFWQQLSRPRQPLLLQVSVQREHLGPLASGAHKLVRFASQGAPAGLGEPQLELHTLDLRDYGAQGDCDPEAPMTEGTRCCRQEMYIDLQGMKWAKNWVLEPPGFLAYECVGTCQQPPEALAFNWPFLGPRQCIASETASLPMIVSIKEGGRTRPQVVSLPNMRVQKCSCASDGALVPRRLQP
# Chain of Torsin-1A-interacting protein 1 (Homo sapiens) (Q5JTV8 whole entry, looked up): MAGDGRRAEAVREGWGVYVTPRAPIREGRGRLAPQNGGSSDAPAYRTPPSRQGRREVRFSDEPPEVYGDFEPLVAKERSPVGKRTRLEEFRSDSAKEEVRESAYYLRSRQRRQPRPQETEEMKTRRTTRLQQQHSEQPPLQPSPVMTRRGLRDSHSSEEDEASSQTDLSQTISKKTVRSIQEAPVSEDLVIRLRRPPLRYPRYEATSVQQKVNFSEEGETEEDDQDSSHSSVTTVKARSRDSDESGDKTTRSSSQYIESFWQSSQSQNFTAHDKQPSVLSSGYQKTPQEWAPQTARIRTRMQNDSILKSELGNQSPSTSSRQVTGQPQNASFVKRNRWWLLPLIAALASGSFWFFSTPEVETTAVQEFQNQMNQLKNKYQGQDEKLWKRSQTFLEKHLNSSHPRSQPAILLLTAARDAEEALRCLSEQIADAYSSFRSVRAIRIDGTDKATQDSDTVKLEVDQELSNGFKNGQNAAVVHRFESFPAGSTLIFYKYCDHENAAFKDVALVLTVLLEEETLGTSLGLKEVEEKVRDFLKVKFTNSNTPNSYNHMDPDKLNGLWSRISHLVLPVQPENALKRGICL
# Chain of Epidermal growth factor receptor (Homo sapiens) (P00533 whole entry, looked up): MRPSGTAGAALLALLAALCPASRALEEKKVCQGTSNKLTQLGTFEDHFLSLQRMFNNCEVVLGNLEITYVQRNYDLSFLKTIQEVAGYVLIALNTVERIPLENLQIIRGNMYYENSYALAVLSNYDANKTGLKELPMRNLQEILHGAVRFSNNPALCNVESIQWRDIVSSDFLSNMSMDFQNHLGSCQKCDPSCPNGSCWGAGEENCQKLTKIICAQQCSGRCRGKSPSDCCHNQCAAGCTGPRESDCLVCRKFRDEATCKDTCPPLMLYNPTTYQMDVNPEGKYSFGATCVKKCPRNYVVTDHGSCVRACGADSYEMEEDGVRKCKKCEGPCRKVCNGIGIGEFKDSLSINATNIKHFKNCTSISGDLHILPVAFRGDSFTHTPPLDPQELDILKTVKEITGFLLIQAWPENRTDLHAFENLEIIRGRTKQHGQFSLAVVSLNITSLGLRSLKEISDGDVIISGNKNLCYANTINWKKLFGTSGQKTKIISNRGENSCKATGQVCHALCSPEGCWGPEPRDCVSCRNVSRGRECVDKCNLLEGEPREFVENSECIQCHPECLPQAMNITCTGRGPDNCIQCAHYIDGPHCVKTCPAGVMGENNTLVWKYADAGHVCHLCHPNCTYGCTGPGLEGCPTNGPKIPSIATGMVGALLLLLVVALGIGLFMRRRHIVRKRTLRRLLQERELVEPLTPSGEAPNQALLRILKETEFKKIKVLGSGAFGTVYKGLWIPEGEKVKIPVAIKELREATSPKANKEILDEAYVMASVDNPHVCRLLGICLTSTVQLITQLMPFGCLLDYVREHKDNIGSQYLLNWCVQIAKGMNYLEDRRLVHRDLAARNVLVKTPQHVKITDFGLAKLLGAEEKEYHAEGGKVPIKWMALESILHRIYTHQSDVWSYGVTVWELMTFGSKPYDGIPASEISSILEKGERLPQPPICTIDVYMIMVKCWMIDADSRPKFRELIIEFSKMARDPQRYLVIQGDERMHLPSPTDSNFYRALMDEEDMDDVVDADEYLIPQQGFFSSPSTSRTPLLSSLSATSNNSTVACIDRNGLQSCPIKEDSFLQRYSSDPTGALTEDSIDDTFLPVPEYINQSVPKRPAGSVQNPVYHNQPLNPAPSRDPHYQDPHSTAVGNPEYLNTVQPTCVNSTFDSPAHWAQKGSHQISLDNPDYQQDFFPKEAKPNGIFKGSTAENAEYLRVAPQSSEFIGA
Structure (SMILES),composite z-score [1],composite z-score [2],composite z-score [3],z-score [4],composite z-score [5],composite z-score [6],composite z-score [7],composite z-score [8],composite z-score [9],composite z-score [10],composite z-score [11],z-score [12],composite z-score [13],composite z-score [14],composite z-score [15],composite z-score [16],composite z-score [17],composite z-score [18],composite z-score [19],composite z-score [20]
CC(C)C[C@@H]1NC(=O)[C@H]2C[C@@H](C(=O)NCCCCCC[N+](C)(C)C)[C@@H](c3cccc(OCCO)c3)N2C1=O,1.14,-0.231,-0.0365,-0.713 (inactive),0.293,0.661,0.109,0.504,0.438,0.682,-0.209,1.79,0.538,-0.432,-0.738,-0.152,-0.0035,-0.378,0.501,0.0962
CC=CC(O)C1C=CC2C(=O)N(c3ccccc3)C(=O)C2N1Nc1ccccc1 (stereo not given),1.37,0.864,0.882,-0.0227 (inactive),1.11,1.29,0.247,1.36,0.239,0.871,1.19,0.527,0.215,0.667,0.362,0.136,0.304,1.16,1.1,1.89
COc1ccc([Si](C)(C)[C@H]2[C@H](CCn3cc([C@H](O)c4ccccc4)nn3)O[C@@]3(C(=O)N(Cc4ccc(N5CCOC5=O)cc4)c4ccccc43)[C@@H]2C)cc1,-0.215,0.555,0.282,-0.372 (inactive),-1.23,-2.18,-0.228,-1.54,-0.958,-0.794,-0.873,-2.21,-0.849,0.287,0.481,-0.176,-0.138,-0.1,-0.833,-0.374
COCCOC(=O)N1C(=O)[C@@]2(c3cc(C#CCNC(N)=O)ccc31)[C@H](C(=O)N1CCCCCCC1)[C@H]1C(=O)O[C@H](c3ccccc3)[C@H](c3ccccc3)N1[C@@H]2c1ccc(O)cc1,1.25,-0.124,0.526,0.392 (inactive),0.527,1,0.734,1.28,0.751,1.27,0.964,-1.07,0.212,0.356,-0.947,-0.164,-0.214,-0.456,0.546,0.863
COC(=O)[C@@]1(Cc2ccccc2)[C@H]2c3cc(C(=O)N4CCCC4)n(C[C@H](O)CO)c3C[C@H]2CN1C(=O)c1ccccc1,1.06,0.571,1.01,0.797 (inactive),-0.209,-0.0288,-0.455,0.0783,-1.11,0.956,0.391,-0.925,-0.43,2.06,0.142,-0.124,-0.316,-0.107,2.96,-0.187
